# Screening results from PubChem.
# Shown are actives, neighbours in structure and some others; about 4.3% of the full set was active somewhere.
# FAS TE block: FAS thioesterase (human) inhibition; hit rate 0.67% among 360,000; inhibition, % at 15 µM; P49327; AID 602261; recombinant FAS-TE, OMFH fluorogenic substrate, fluorescence endpoint;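 active means compounds whose normalised, plate-corrected inhibition of enzyme fluorescence in the single-dose primary screen is 50% or more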;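 further: 0% = DMSO with enzyme and 100% = substrate without enzyme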
# rCAG RNA binder: r(CAG) repeat RNA binding | TO-PRO-1 dye displacement fluorescence | inhibition, % at 3 µM | hit rate 1.3% among 370,000 | AID 651821;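 active means inhibition above the plate cutoff, the mean of all test compounds on that plate plus 3 SD, cut at about 35% in these data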;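 further: 0% = DMSO alone and 100% = 100 µM mitoxantrone as full dye displacement; higher means more dye released from RNA so lower well fluorescence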
# NadD inh: blocks S. aureus nicotinate mononucleotide adenylyltransferase; purified NadD enzyme, colorimetric absorbance read-out; inhibition, % at 20 µM; hit rate 0.78% among 360,000; AID 602399; in the data active means inhibition above about 26%
# NR3A LBD binder: modulates the human NR3A ligand-binding domain; hit rate 2.5% among 340,000; Tm shift relative to glycine control, % at 25 µM; NR3A LBD differential scanning fluorimetry, Tm shift; 0% = protein alone, 100% = glycine-bound protein;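 active means melting temperature shift of at least 10% of the positive control shift, at one fixed dose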
# * = called active by the depositor; . = not tested or not shown.
SMILES,FAS TE block,rCAG RNA binder,NadD inh,NR3A LBD binder
C[C@H]1CN([C@@H](C)CO)C(=O)CCCn2nncc2CO[C@H]1CN(C)C(=O)Oc1ccc2ccccc2c1,-2,1,5,.
O=C1NC(=O)N(CCc2ccc(F)cc2)C(=O)/C1=C/c1ccco1,-2,74*,34*,-1
O=C(CN1C(=O)[C@@H](Cc2c[nH]c3ccccc23)N=C(c2ccccc2)c2ccccc21)NC1CCCCC1,.,9,.,.
Cn1c(O)c(/C=C2\N=c3ccccc3=C2CCNC(=S)NC2CC2)c(=O)n(C)c1=O,-4,6,-4,17*
O=[N+]([O-])c1ccc2c(c1)Cc1cc(O)ccc1-2,20,9,-9,14*
O=P(NS(=O)(=O)c1ccccc1)(Oc1ccccc1)Oc1ccccc1,-8,30,0,4
Fc1cccc(-c2ccc3c(c2)CNCc2cnnn2-3)c1,-2,3,1,.
CCc1ccc(N2C(=O)NC(=O)/C(=C/c3cccn3CCOc3ccc(C(C)CC)cc3)C2=O)cc1 (stereo not drawn),-8,6,5,1
COP(=O)(C(=O)Nc1ccccc1)C(CC(C)C)NC(=O)OCc1ccccc1 (stereo not drawn),.,0,.,.
CCCCn1c(O)c(C=NCc2ccc3c(c2)OCO3)c(=O)[nH]c1=O,-1,-8,-12,11*
CCN(CC)c1ccc(/C=C2/C(=O)NC(=O)N(Cc3ccco3)C2=O)cc1,-10,30,10,24*
CN(C)c1ccc(/C=C2/C(=O)NC(=O)N(Cc3ccco3)C2=O)cc1,-4,26,12,2
Cc1ccc2nsnc2c1-n1c(C)nc2ccccc2c1=O,-3,2,0,17*
Cn1cccc1/C=C1\C(=O)NC(=O)N(CCC2=CCCCC2)C1=O,-8,10,-1,-22
O=C(NC(Cc1ccccc1)P(=O)(O)Oc1ccccc1)OCc1ccccc1 (stereo not drawn),.,6,.,.
O=C1NC(=O)N(c2ccccc2F)C(=O)/C1=C/c1ccc(Sc2nc3ccccc3[nH]2)o1,-6,46*,45*,102*
C[C@]12CC[C@H](O)CC1=CCC1C2CC[C@]2(C)C(=O)[C@H](Br)CC12 (stereo partly drawn),-3,0,1,14*
N[C@@H](Cc1c[nH]c2ccccc12)c1nnc(SCc2ccc(F)cc2)o1,-8,-1,-10,13*
CCOC(=O)c1c(/N=C/c2c(O)n(-c3cccc(C)c3)c(=O)[nH]c2=O)sc2c1CCCC2,-6,0,19,24*
CN(C)C(=O)Oc1ccc(-c2cn3cc(Cl)ccc3n2)cc1,-3,-3,0,13*
COc1ccc(OC(=O)N(C)C[C@@H]2OCc3cnnn3CCCC(=O)N([C@H](C)CO)C[C@H]2C)cc1,-7,-2,-2,.
CCOC(=O)c1sc(/N=C/c2c(O)n(-c3ccccc3)c(=O)[nH]c2=O)c(C#N)c1C,-4,1,-4,1
CCOCCCn1c(N)c(C(=O)Nc2sc3c(c2C(=O)OC)CCCC3)c2nc3ccccc3nc21,0,25,1,17*
CCOc1ccc(N2C(=O)NC(=O)/C(=C\c3cc(OC)c(OC)cc3[N+](=O)[O-])C2=O)cc1,-14,.,9,-2
COC1=C(OC)[C@]23CCc4ccc(OC)c(OC)c4[C@]2(CCN3C)CC1=O,-7,-5,3,13*
SMILES,FAS TE block,rCAG RNA binder,NadD inh,NR3A LBD binder
CCCCOc1nc2ccccc2c(=O)n1-c1ccccc1,16,-6,3,13*
COP(=O)(OC)OC=C(Cl)Cl,.,2,.,.
CCOC(=O)C(O)(c1ccc(NC(=O)Oc2ccccc2)cc1)C(F)(F)F (stereo not drawn),9,-4,-2,16*
CCOC(=O)c1ccc2[nH]c(-c3ccc(S(=O)(=O)F)cc3)cc(=O)c2c1,-8,4,4,24*
Cc1ccccc1N1C(=O)NC(=O)/C(=C\c2ccc3c(c2)CCCN3Cc2ccccc2)C1=O,-5,5,39*,-18
O=C1NC(=O)N(Cc2ccco2)C(=O)/C1=C/c1ccc(-c2cccc([N+](=O)[O-])c2)o1,2,.,67*,6
CCN1C(=O)/C(=C/c2ccc(N(CC)CC)cc2OC)C(=O)NC1=S,-3,3,11,14*
C=C(COC(C)=O)CC1CC(O)[C@]2(C)OC3CC4OC5C[C@]6(C)O[C@]7(C)CCC8OC9C[C@]%10(C)OC%11C(C)=CC(=O)OC%11CC%10OC9C[C@@H](C)C8OC7CC6O[C@]5(C)C/C=C\C4OC3CC2O1 (stereo partly drawn),87*,.,-10,5
COc1ccc(C2SCC(=O)Nc3c2c(C)nn3-c2ccccc2)cc1 (stereo not drawn),-35,0,1,11*
COc1cccc(N2C(=O)NC(=O)/C(=C/c3ccc4c(c3)Cc3ccccc3-4)C2=O)c1,7,8,4,-2
O=C(O)c1cc2ccccc2n1C1CCN(Cc2ccccc2)CC1,.,7,.,.
Cc1ccc2c(c1)C1CN(C)CCC1N2C(=O)Nc1cccc(Cl)c1 (stereo not drawn),8,-3,-4,17*
O=C(Nc1nccs1)C(Cl)(Cl)Cl,-6,1,-6,1
CCC1([N+](=O)[O-])COP(=O)(NCc2cccnc2)OC1 (stereo not drawn),-7,3,-3,13*
O=C(CNC(=O)OCc1ccccc1)NC(Cc1ccccc1)P(=O)(Oc1ccccc1)Oc1ccccc1 (stereo not drawn),.,6,.,.
O=C(Nc1ccc(Cl)cc1)Nc1nccs1,2,20,0,28*
COc1ccc(/C=C2/C(=O)NC(=O)N(c3ccccc3)C2=O)cc1CN1C(=O)c2ccccc2C1=O,-6,.,-1,-1
COc1cccc(N2CCN(Cc3cccc(Cl)c3)CC2)c1,15,.,-8,13*
Cc1ccc(OC(=O)N(C)C[C@H]2OCc3cnnn3CCCC(=O)N([C@H](C)CO)C[C@H]2C)cc1,.,0,.,.
O=C1NC(=O)N(c2ccccc2)C(=O)/C1=C/c1ccc(Sc2ccccc2)o1,-4,.,37*,4
NC(N)=N/N=C/c1cn(-c2ccccc2)nc1-c1cccs1,-24,36*,-2,1
Clc1ccc([C@H]2CC3CCC2N3)cn1 (stereo partly drawn),.,0,.,.
COCCNC(=O)Cn1cc(/C=C2\C(=O)NC(=O)N(c3ccccc3F)C2=O)c2ccccc21,-6,-3,3,2
CCOC(=O)c1c(NC(=O)c2c(N)n(CCCOC)c3nc4ccccc4nc23)sc2c1CCCC2,5,7,-9,24*
O=C1NC(=O)[C@]2(Cc3ccccc3N3CCN(c4ccccc4)CC32)C(=O)N1Cc1ccccc1 (stereo partly drawn),19,19,48*,-4
Cc1ccc(-n2nc(C)c3c2NC(=O)CSC3c2ccc3c(c2)OCO3)cc1 (stereo not drawn),-104,5,14,-5
CCc1ccc(N2C(=O)NC(=O)/C(=C/c3cccn3CCOc3ccc(C)cc3)C2=O)cc1,-12,10,18,-14
